Source: PubChem BioAssay (several laboratories)
Only some compounds are listed: those with a hit (about 3.9% of all), similar ones and a draw of the others.
3CLpro inhibitor = SARS-CoV 3CLpro protease inhibitors, primary screen, biochemical, quenched FRET; Replicase polyprotein 1ab (Severe acute respiratory syndrome coronavirus), P0C6X7; recombinant SARS-CoV 3CLpro, quenched FRET peptide cleavage; inhibition, % at 6 µM; 290,000 tested, 0.14% active; AID 1706, 2009; in the data active = inhibition above about 12%
PrPC TRFRET = inhibitors of human cell surface prion protein PrPC, primary screen, cell-based, TR-FRET | TR-FRET read-out | inhibition, % at 13.8 µM | 370,000 tested, 0.43% active | Major prion protein (Homo sapiens), P04156; in the data active = inhibition above about 24%; also: 0% = median of the test wells and 100% = reference compound wells
FBA Mtb inh = Mtb FBA enzyme inhibitors, primary screen, biochemical, fluorescence, strain H37Rv. purified M. tuberculosis FBA, fluorescence read-out. Fructose-bisphosphate aldolase (Mycobacterium tuberculosis (strain ATCC 25618 / H37Rv)), …. 360,000 tested, 2.3% active. AID 588726, 2011. inhibition, % at 1 µM; in the data active = inhibition above about 27%;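 also: 0% = vehicle and 100% = reference inhibitor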
Target sequence (P9WQA3 whole entry, looked up): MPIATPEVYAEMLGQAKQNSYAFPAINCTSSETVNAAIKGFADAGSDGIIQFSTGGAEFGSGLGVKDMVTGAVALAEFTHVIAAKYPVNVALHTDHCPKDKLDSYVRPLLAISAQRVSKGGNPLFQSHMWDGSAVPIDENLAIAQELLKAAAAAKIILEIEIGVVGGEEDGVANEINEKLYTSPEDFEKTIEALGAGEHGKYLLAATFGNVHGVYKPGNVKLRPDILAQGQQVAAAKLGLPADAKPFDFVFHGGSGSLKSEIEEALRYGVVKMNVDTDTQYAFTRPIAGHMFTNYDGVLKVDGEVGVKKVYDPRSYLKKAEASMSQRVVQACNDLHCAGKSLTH
Vc quorum ag = inducers of Vibrio cholerae quorum light production without autoinducers, primary screen, BH1578 luxS cqsA deficient, single point | V. cholerae BH1578 lux reporter, luminescence, 6 h | activation, % at 18.7 µM | 350,000 tested, 0.16% active | AID 588436, 2011; in the data active = activation mostly above about 9.7%, no sharp cut-off
GDH-TPI inh = GDH-TPI coupling enzyme inhibitors, primary screen, artefact control for M. tuberculosis FBA inhibitor project, biochemical, absorbance, full deck; AID 588335, 2011; GDH-TPI coupled enzyme counterscreen, NADH absorbance; 360,000 tested, 1.2% active; inhibition, % at 4.8 µM; in the data active = inhibition above about 30%;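 also: 0% = DMSO wells and 100% = wells lacking the enzyme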
Active calls of the source: *.

How did COc1ccccc1OCCN1C(=O)S/C(=C\c2ccco2)C1=O do in these assays?
3CLpro inhibitor: 4; PrPC TRFRET: -8; FBA Mtb inh: -8; Vc quorum ag: inactive; GDH-TPI inh: 34*

How did Clc1ccc2nc(-c3ccco3)c(Cc3ccsc3)n2c1 do in these assays?
PrPC TRFRET: -3; FBA Mtb inh: 0

How did Cc1c(CC(=O)NCC(C)C)c(=O)oc2cc3c(cc12)CCC(C)(C)O3 do in these assays?
3CLpro inhibitor: 0; PrPC TRFRET: 7; FBA Mtb inh: 140*; Vc quorum ag: -18; GDH-TPI inh: 16

What do the screens show for `CS(=O)(=O)c1ccc(C(=O)OCC(=O)N(CCc2ccccc2)Cc2ccccc2)cc1`?
FBA Mtb inh: -1; Vc quorum ag: inactive; GDH-TPI inh: -1

Results for CCOC(=O)Nc1ccc2c(COC(=O)C(NS(=O)(=O)c3ccc(Cl)cc3)C(C)O)cc(=O)oc2c1 (stereo not drawn) ?
PrPC TRFRET: -2; FBA Mtb inh: active; Vc quorum ag: -3; GDH-TPI inh: 27

How did Cc1noc(C)c1C(=O)N1CCC1(C)C(=O)NS(=O)(=O)c1cccc(F)c1 (stereo not drawn) do in these assays?
PrPC TRFRET: -8; FBA Mtb inh: 0; Vc quorum ag: inactive; GDH-TPI inh: 10

How did CN(c1ccccc1)S(=O)(=O)c1ccc(C(=O)Nc2ncccc2O)cc1 do in these assays?
PrPC TRFRET: 0; FBA Mtb inh: 4; Vc quorum ag: inactive; GDH-TPI inh: 7

How did Cc1cccc(S(=O)(=O)N2CCn3cccc3C2C)c1 (stereo not drawn) do in these assays?
PrPC TRFRET: -3; FBA Mtb inh: 1; Vc quorum ag: inactive; GDH-TPI inh: 4

What do the screens show for `CCc1ccc(-n2c(=O)c3c(C)c(C)sc3n(CC(=O)NCC3CCCO3)c2=O)cc1` (stereo not drawn)?
3CLpro inhibitor: 1; PrPC TRFRET: 3; FBA Mtb inh: 1; Vc quorum ag: inactive; GDH-TPI inh: 3

What do the screens show for `CCCOc1ccc(N2C(=O)CC(S/C(N)=N/N=C(\C)c3cccs3)C2=O)cc1` (stereo not drawn)?
3CLpro inhibitor: 1; PrPC TRFRET: 1; FBA Mtb inh: -2; Vc quorum ag: 0; GDH-TPI inh: 25

What do the screens show for `O=C1NC(=O)/C(=C\c2ccc(Oc3cnccn3)cc2)S1`?
3CLpro inhibitor: 4; PrPC TRFRET: -1; FBA Mtb inh: -2; Vc quorum ag: inactive; GDH-TPI inh: 16

Results for COc1ccc(CN2CCOCCOCCN(Cc3ccc(OC)cc3)CCOCCOCC2)cc1 ?
3CLpro inhibitor: -3; PrPC TRFRET: -1; FBA Mtb inh: 2; Vc quorum ag: -1; GDH-TPI inh: 10

What do the screens show for `CCOc1ccc(-n2cnnn2)cc1S(=O)(=O)Nc1c(C)cccc1C`?
3CLpro inhibitor: -2; PrPC TRFRET: -4; FBA Mtb inh: 0; Vc quorum ag: -2; GDH-TPI inh: 2

Results for O=[N+]([O-])c1cccc(-c2ccc(C(=S)N3CCOCC3)o2)c1 ?
3CLpro inhibitor: 5; PrPC TRFRET: -33; FBA Mtb inh: -5; Vc quorum ag: inactive; GDH-TPI inh: 41*

What do the screens show for `CN(Cc1cnc2nc(N)nc(N)c2n1)c1ccc(C(=O)NC(CCC(=O)O)C(=O)O)cc1C(F)(F)F` (stereo not drawn)?
PrPC TRFRET: -5; FBA Mtb inh: 33*; Vc quorum ag: inactive; GDH-TPI inh: 21

Results for O=C(N=Nc1c(O)[nH]c2ccccc12)c1ccccc1NS(=O)(=O)c1cccs1 ?
3CLpro inhibitor: 5; PrPC TRFRET: 2; FBA Mtb inh: -4; Vc quorum ag: 0; GDH-TPI inh: 34*

How did Nc1cc(Cl)nc(N/N=C/c2ccc([N+](=O)[O-])cc2)n1 do in these assays?
3CLpro inhibitor: -5; PrPC TRFRET: -36; FBA Mtb inh: -4; Vc quorum ag: inactive; GDH-TPI inh: 33*

Results for Cc1ccc(Oc2ccc(OCC(=O)NC(C)C(=O)O)cc2)cc1 (stereo not drawn) ?
3CLpro inhibitor: -6; PrPC TRFRET: -3; FBA Mtb inh: -2; Vc quorum ag: -1; GDH-TPI inh: 6

Results for Cc1ccccc1S(=O)(=O)c1c(C)cc(-c2ccccc2)[nH]c1=O ?
3CLpro inhibitor: 2; PrPC TRFRET: -4; FBA Mtb inh: 76*; Vc quorum ag: 0; GDH-TPI inh: 19

Results for COc1ccc(-c2nc3ccccc3nc2-c2ccccc2)cc1OC ?
3CLpro inhibitor: -1; PrPC TRFRET: -8; FBA Mtb inh: -2; Vc quorum ag: inactive; GDH-TPI inh: 31*

Results for COc1ccc(C2(CCN=Cc3ccc(N(C)C)cc3)CCOC(C)(C)C2)cc1 (stereo not drawn) ?
3CLpro inhibitor: 3; PrPC TRFRET: 5; FBA Mtb inh: 0; Vc quorum ag: inactive; GDH-TPI inh: 29

How did O=[N+]([O-])c1ccc(COc2cccc(CO)c2)cc1 do in these assays?
PrPC TRFRET: -5

How did O=C(COC(=O)c1ccco1)Nc1nc2ccc([N+](=O)[O-])cc2s1 do in these assays?
3CLpro inhibitor: 2; PrPC TRFRET: -18; FBA Mtb inh: 2; Vc quorum ag: inactive; GDH-TPI inh: 34*

What do the screens show for `C=C1C(=O)C23CCC4C(C)(C(=O)OC)CCCC4(C)C2CCC1(O)C3` (stereo not drawn)?
PrPC TRFRET: 86*; FBA Mtb inh: 4; Vc quorum ag: inactive; GDH-TPI inh: 9

How did Cc1cc(OCC(=O)N[C@@H](Cc2ccccc2)C(=O)O)c2c3c(c(=O)oc2c1)CCC3 do in these assays?
3CLpro inhibitor: -1; PrPC TRFRET: -5; FBA Mtb inh: 137*; Vc quorum ag: 0; GDH-TPI inh: 24

Results for CCCCc1nnc2c(N(C)S(=O)(=O)c3ccccc3)nc3ccccc3n12 ?
3CLpro inhibitor: -1; PrPC TRFRET: 8; FBA Mtb inh: -3; Vc quorum ag: 0; GDH-TPI inh: 17

How did Cc1oc2cc3oc(=O)c(CC(=O)NCCC(=O)O)c(C)c3cc2c1C do in these assays?
3CLpro inhibitor: 0; PrPC TRFRET: 7; FBA Mtb inh: 8; Vc quorum ag: inactive; GDH-TPI inh: 18

What do the screens show for `CCN(CC)C(=O)c1ccc2nc3ccccc3nc2c1`?
3CLpro inhibitor: -3; PrPC TRFRET: -46; FBA Mtb inh: -2; Vc quorum ag: 2; GDH-TPI inh: 11

How did O=C(NCc1ccccc1)c1ccc(-c2cn[nH]c2)c2ccoc12 do in these assays?
PrPC TRFRET: 3; FBA Mtb inh: 32*; Vc quorum ag: -1; GDH-TPI inh: 10

How did CCOC(=O)N1CCN(CC(=O)NC(=O)Nc2ccc3c(c2)OCCO3)CC1 do in these assays?
PrPC TRFRET: 1; FBA Mtb inh: -4; Vc quorum ag: inactive; GDH-TPI inh: 1
